An excerpt weighted towards active compounds, which were near 11% of everything screened.
USP28 inh: human USP28 deubiquitinase inhibition; Q96RU2; purified USP28, Ub-rhodamine cleavage fluorescence, 30 min; inhibition, % at 25 µM; 3% of 47,000 active; AID 1645857
USP17 inh: human USP17-like deubiquitinase inhibition; inhibition, % at 50 µM; 6.5% of 47,000 active; purified USP17, Ub-rhodamine cleavage fluorescence, 3 h; AID 1645855
Target sequence (A8MUK1 whole entry, looked up): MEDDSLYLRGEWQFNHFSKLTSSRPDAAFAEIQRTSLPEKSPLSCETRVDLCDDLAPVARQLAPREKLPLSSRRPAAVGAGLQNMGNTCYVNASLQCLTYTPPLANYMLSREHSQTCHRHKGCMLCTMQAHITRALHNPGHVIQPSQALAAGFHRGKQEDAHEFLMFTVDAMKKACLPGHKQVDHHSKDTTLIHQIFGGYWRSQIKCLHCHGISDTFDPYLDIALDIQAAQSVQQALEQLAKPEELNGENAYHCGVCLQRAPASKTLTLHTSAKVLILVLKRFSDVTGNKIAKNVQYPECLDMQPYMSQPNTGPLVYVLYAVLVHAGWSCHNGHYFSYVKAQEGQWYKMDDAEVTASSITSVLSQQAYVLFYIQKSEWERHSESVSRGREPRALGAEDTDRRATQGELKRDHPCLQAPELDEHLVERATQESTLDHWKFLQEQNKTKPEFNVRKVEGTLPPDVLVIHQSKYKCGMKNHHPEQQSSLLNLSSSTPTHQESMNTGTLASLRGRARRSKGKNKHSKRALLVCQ
OTUD3 inh: blocks human OTUD3 ubiquitin-rhodamine cleavage | 0.7% of 47,000 active | inhibition, % at 25 µM | AID 1645858 | purified OTUD3, Ub-rhodamine fluorescence, 2 h
USP30 inh: blocks human USP30 ubiquitin-rhodamine cleavage | 5.3% of 47,000 active | purified USP30, Ub-rhodamine cleavage fluorescence | inhibition, % at 25 µM | AID 1645860
* hit, by the source's call; nt = not tested or not shown. Cut-off read from the data, not from the text of the source: active = inhibition above about 30%; inactive = the rest.

SMILES | USP28 inh | USP17 inh | OTUD3 inh | USP30 inh
CCOc1ccc(S(=O)(=O)NCc2ccccc2Cl)c2ccccc12 | 20.2 | 32.2* | 24.0 | 45.4*
CC(=O)c1ccc(NC(=O)CCc2c(C)nn(-c3cc(N4CCOCC4)ncn3)c2C)cc1 | 17.2 | 5.8 | 14.9 | 6.7
N#Cc1ccccc1COC(=O)c1ccc2ccccc2n1 | 62.2* | -10.6 | 5.6 | 10.4
CC(Nc1ncnc2cc(-c3ccc(Cl)cc3)sc12)c1ccccn1 (stereo not drawn) | 6.8 | -18.8 | 2.7 | -0.4
O=C(NCCc1ccccc1F)c1cn2cc(Cl)ccc2n1 | 17.6 | 28.4 | 9.1 | 61.4*
O=C(/C=C/c1c(F)cccc1Cl)N1CCc2ccccc2C1 | 42.7* | 75.2* | 29.9 | 29.3
O=C(OCc1ccc(Br)cc1)c1ccc2ccccc2n1 | 81.6* | 22.2 | 16.4 | 22.9
CC1C(=O)N2CCCc3cc(NC(=O)c4ccc(F)cc4)cc1c32 (stereo not drawn) | 16.1 | 12.6 | 7.7 | -7.1
COc1ccc(CC(NC(C)=O)C(=O)NC2CCN(C(=O)c3cnccn3)CC2)cc1OC (stereo not drawn) | -1.0 | 0.6 | 8.9 | 13.5
Cc1ccc(S(=O)(=O)n2nc(OC(=O)c3cccc(F)c3)cc2N)cc1 | 11.0 | -4.1 | 4.5 | -1.7
O=C(CCCCn1c(=O)c2ccccc2n(CC(=O)NCCC2=CCCCC2)c1=O)NCc1ccc2c(c1)OCO2 | nt | 32.7* | -0.8 | nt
CN(c1ccccc1)S(=O)(=O)c1cccc(C(=O)N2CCCCCC2)c1 | nt | 2.4 | 0.0 | nt
Cc1cc(NC(=O)c2ccc(C(=O)Nc3cc(C)on3)s2)no1 | -12.9 | 20.2 | -9.0 | -19.8
COc1ccccc1CNC(=O)Cc1cc(-c2ccc(F)cc2)on1 | -12.2 | 15.5 | -12.3 | 0.0
Cc1c(C(=O)NCc2ccco2)oc2c1/C(=N\O)CCC2 | 15.0 | 31.2* | 15.3 | 3.1
Cc1ccc(C(=O)N2CCC3(C2)Nc2cccnc2NC3=NCc2ccccc2)s1 (stereo not drawn) | -102.6 | -18.9 | -103.4 | -450.8
COc1ccccc1C(=O)N1CCCC(c2[nH]nc3nccnc23)C1 (stereo not drawn) | 8.3 | 12.2 | 6.8 | 12.6
COc1ccccc1CNC(=O)Cn1c(=O)[nH]c2c(-c3ccccc3)c[nH]c2c1=O | -6.4 | 44.3* | -23.2 | -109.8
CC(C)(C)C(=O)Nc1nnc2n1CCCS2 | -2.4 | 0.6 | -6.1 | 8.6
CN1[C@@H](CCC(=O)N2CCC(O)CC2)CNC(=O)[C@@H]2[C@H]1CCN2Cc1cccc(OC(F)(F)F)c1 | 2.9 | -76.2 | -12.5 | -31.4
COc1ccccc1CC(=O)N1CCC(Cc2ccccc2)CC1 | 7.8 | 11.5 | 18.8 | 35.9*
Cc1nc(-c2ccnn2C(C)C)cc(C2CCCN(S(=O)(=O)N(C)C)C2)n1 (stereo not drawn) | -1.5 | -1.5 | 1.1 | 3.5
CCn1c(SCC(=O)N2CCc3ccccc32)nnc1C1CC1 | nt | -9.5 | -0.1 | nt
O=C(CCC1=NS(=O)(=O)c2ccc(C(F)(F)F)cc2N1)NCc1ccccc1 | 0.8 | 12.2 | 2.8 | -13.0
CCCCc1ccc(NC(=O)Nc2ccccc2C(=O)NCC2CC2)cc1 | 13.6 | 31.4* | 11.8 | 27.4
SMILES | USP28 inh | USP17 inh | OTUD3 inh | USP30 inh
COc1ccccc1CNC(=O)CCCCn1c(=O)c2ccccc2n(CC(=O)Nc2ccc(C)cc2C)c1=O | 16.2 | 20.9 | 18.9 | 41.6*
COc1ccc(NC(=O)Nc2ccc3nc4n(c(=O)c3c2)CCCC4)cc1OC | 31.4* | 4.4 | 5.7 | 12.2
COc1ccc(NC(=O)COc2ccc(C(=O)c3ccc(F)cc3)cc2)c(OC)c1 | -0.6 | 9.6 | 4.2 | 9.3
CC(=O)N1CCc2cc(S(=O)(=O)Nc3ccccc3C)ccc21 | -10.3 | -5.5 | -2.1 | -16.5
CSc1nc2ncn(CC(=O)Nc3cccc(Cl)c3)c(=O)c2s1 | 0.7 | 60.2* | 4.3 | 17.3
COc1ccc(NC(=O)C23CCC(=O)N2c2ccccc2S3)c(OC)c1 (stereo not drawn) | 1.1 | 0.0 | -1.7 | -20.9
COc1ccc(-c2nc3c(c(=O)c4ccccc4n3C)c(=O)n2CC(C)C)cc1 | 11.8 | 33.7* | 7.6 | 28.0
Cc1nn(CC(=O)NCc2ccccc2F)c2ccccc12 | 4.4 | 51.2* | 13.6 | 29.2
COc1ccccc1CNC(=O)c1ccccc1-c1ccccc1 | -6.7 | 0.1 | 0.4 | -17.9
CSCc1cc(NCc2ccccc2)nc(-c2ccncc2)n1 | 22.4 | 23.3 | 15.1 | 40.6*
Fc1ccc(Cc2nc(-c3ccn4cnnc4c3)no2)cc1 | 35.6* | -3.3 | -10.6 | -56.1
Cc1ccc(C)c2[nH]c(=O)c(CN(CC3CCCO3)S(=O)(=O)c3ccccc3Cl)cc12 (stereo not drawn) | 19.8 | 14.1 | 6.0 | 33.0*
O=C(COc1ccc2ccccc2c1)Nc1ccc2c(c1)CCC2 | 11.5 | 16.1 | 17.7 | 13.3
O=C(O)CCNC(=O)C1CCC(Cn2cnc3ccccc3c2=O)CC1 (stereo not drawn) | 5.4 | 1.7 | 10.5 | 13.9
O=C(NCc1ccc(Cl)cc1)Nc1cccc2ccccc12 | 8.4 | 67.9* | 7.2 | 34.6*
O=C1CCN(c2ncnc3cc(-c4ccc(F)cc4)sc23)CC1 | 0.8 | 31.3* | -10.5 | -56.8
O=C(COC(=O)c1ccc(Cl)s1)c1ccc2[nH]c(=O)[nH]c2c1 | 6.0 | 41.8* | -10.0 | -26.0
Cc1cc(NC(=O)c2ccc(C(F)(F)F)cc2)no1 | 6.3 | 12.9 | 6.9 | 39.5*
Cc1cc(C(=O)N2CC(C(=O)Nc3ccc(S(C)(=O)=O)cc3)C2)no1 | 8.4 | -1.9 | 10.5 | 15.9
O=S(=O)(c1ccc2c(c1)OCCO2)N1CCC(N2CCCCC2)CC1 | -19.0 | 3.9 | -8.5 | -18.8
Cc1ccc(NC(=O)CC(C)N2CCCC2)cc1 (stereo not drawn) | 0.0 | -5.2 | -0.8 | -3.1
N#Cc1cccc(NC(=O)COC(=O)c2n[nH]c3ccccc23)c1 | 8.0 | 47.5* | -33.7 | -119.8
O=C(Nc1cccc(C(F)(F)F)c1)c1nn(C2CCS(=O)(=O)C2)c2c1CCCC2 (stereo not drawn) | 1.4 | 10.2 | 1.5 | 30.8*
COc1ccc(CNC(=O)c2ccccc2NC(=O)c2ccccc2F)cc1 | 0.1 | 10.0 | -1.2 | 0.9
O=C(/C=C/c1ccc(Cl)cc1)Nc1nnc(C2CC2)s1 | 9.4 | 3.6 | 15.8 | 17.5
NS(=O)(=O)c1ccc(Cl)c(C(=O)OCc2csc(Nc3ccccc3)n2)c1 | 70.8* | 10.0 | 9.8 | 5.7
CCc1ccc(-n2c(=O)c3ccccc3n(CC(=O)NC3CCCC3)c2=O)cc1 | 31.1* | 62.4* | 25.7 | 51.6*
O=C(NCc1cccnc1)c1cc(S(=O)(=O)N2CCCCC2)c[nH]1 | -1.7 | -1.5 | 3.1 | -0.1

Screening results from PubChem BioAssay.
